HP1b chromo inh: blocks HP1-beta chromodomain binding to methylated histone tails. AlphaScreen HP1-beta / biotin-H3K9me3 peptide binding. AID 540317. 390,000 compounds, 0.56% hits. Potency, µM (titrated, usually from 114 µM), for inactives: top-dose activity change, negative = inhibition, actives largely listed as inhibitors; note: nearly all actives have a fitted effect of over 70% in size
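Compound inhibition of the preformed complex between 50 nM HP1-beta and 50 nM biotinylated H3K9me3 peptide was read by AlphaScreen. Buffer was PBS pH 7.4 with 0.01% Tween-20. Incubations ran 30 min at room temperature, with 10 ug/mL donor/acceptor beads.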
VDR inh: vitamin D3 receptor (human) inhibition. P11473. VDR-SRC2-3 peptide fluorescence polarization, 2 h. 400,000 compounds, 0.93% hits. Potency, µM, for inactives: max response, negative = inhibition, actives largely listed as inhibitors. AID 504847; note: % is set by controls: 0 for no effect and ±100 for the full control effect
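Two reagent solutions held at 4 deg C in the dark were dispensed, compounds pinned at 23 nl, and the mixture incubated 2 h at room temperature. Read-out: fluorescence polarization of VDR–SRC2-3 peptide binding.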
BAZ2B block: BAZ2B (human) inhibition; 360,000 compounds, 4.4% hits; Potency, µM (series often up to 114 µM), for inactives: top-dose activity change, negative = inhibition, most hits filed as inhibitors; AlphaScreen BAZ2B-H3K14Ac peptide displacement; note: % is set by controls: 0 for no effect and ±100 for the full control effect; nearly all actives have a fitted effect of over 60% in size
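Inhibition is scored as reduced AlphaScreen emission. The BAZ2B/b-H3(5-23)K14Ac complex (50 nM each) in PBS pH 7.4, 0.01% Tween-20 meets compound (up to 110 uM) for 30 min at RT before bead addition.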
PLK1 PBD inh: inhibitors of human PLK1 polo-box domain binding; Potency, µM, without a hit: max response, negative = inhibition, most hits filed as inhibitors; Plk1 PBD binding of FITC phosphopeptide, fluorescence polarization; 360,000 compounds, 2.8% hits; P53350; note: series mostly up to about 57 µM; % is set by controls: 0 for no effect and ±100 for the full control effect; nearly all actives have a fitted effect of over 65% in size
Target sequence (P53350 whole entry, looked up, the tested form may be a part): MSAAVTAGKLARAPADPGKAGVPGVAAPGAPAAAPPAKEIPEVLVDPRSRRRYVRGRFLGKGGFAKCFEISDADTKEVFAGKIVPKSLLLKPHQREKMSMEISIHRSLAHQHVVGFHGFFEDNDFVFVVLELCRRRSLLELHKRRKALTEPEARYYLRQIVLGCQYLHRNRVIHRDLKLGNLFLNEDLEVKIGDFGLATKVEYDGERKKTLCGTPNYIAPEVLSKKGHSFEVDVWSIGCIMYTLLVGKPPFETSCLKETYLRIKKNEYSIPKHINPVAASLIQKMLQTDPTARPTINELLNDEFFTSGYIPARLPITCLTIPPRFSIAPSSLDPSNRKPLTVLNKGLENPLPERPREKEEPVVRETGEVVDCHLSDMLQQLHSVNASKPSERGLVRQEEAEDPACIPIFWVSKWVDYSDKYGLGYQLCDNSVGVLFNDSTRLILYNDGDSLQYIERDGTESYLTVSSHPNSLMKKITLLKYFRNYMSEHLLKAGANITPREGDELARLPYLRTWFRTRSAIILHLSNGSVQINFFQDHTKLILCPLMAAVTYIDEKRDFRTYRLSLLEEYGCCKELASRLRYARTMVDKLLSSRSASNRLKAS
G9a block: G9a (human) methyltransferase inhibition. Q96KQ7. G9a H3K9 monomethylation, AlphaScreen, 2 h. 350,000 compounds, 8.8% hits. Potency, µM (top dose mostly 102 µM), for the others: at the highest dose activity, negative = inhibition, most hits filed as inhibitors; note: % is set by controls: 0 for no effect and ±100 for the full control effect; nearly all actives have a fitted effect of over 75% in size
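G9a (20 nM) preincubated 15 min RT with compounds, then 500 nM biotinylated H3K9 peptide and 20 uM SAM added; 2 h RT reaction. Monomethyl-H3K9 product detected by AlphaScreen with anti-H3K9me1 antibody, streptavidin donor and anti-rabbit IgG acceptor beads.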
JMJD2A Tudor inh: JMJD2A Tudor domain (human) inhibition; AlphaScreen JMJD2A-Tudor / H3K4me3 peptide binding; 390,000 compounds, 4.4% hits; O75164; Potency, µM (top dose mostly 114 µM), inactives show top-dose activity change, negative = inhibition, usual class: inhibitors; note: % is set by controls: 0 for no effect and ±100 for the full control effect; nearly all actives have a fitted effect of over 50% in size
Numbers without * were called inactive; ? = inconclusive; . = no result shown; [ ] = dose if it differs, or a comment. Rows were chosen to be rich in hits. Some 11% of all compounds tested hit in one or more screens of this group. Calls come from the whole dose curve; as a rule, active = well fitted curve in the direction sought with a large enough effect; inconclusive = small, poorly fitted or top-dose-only effect, or another doubt; inactive = no such curve, though single readings can be large; an effect the other way counts as inactive or inconclusive. Potency is the fitted concentration of half-maximal effect.

SMILES | HP1b chromo inh | VDR inh | BAZ2B block | PLK1 PBD inh | G9a block | JMJD2A Tudor inh
COc1ccccc1OCCNc1cc(N2CCCCC2)ccc1[N+](=O)[O-] | ? | -8% | ? | 3% | ? | ?
CCN1C(=O)/C(=C\c2ccc(-c3cccc(C(=O)OC)c3)o2)SC1=Nc1ccc(C(=O)O)cc1 | . | . | -36% | . | . | .
CCCCCCn1nc(C(=O)N(CCOC)c2c(N)n(CCCC)c(=O)[nH]c2=O)c2ccccc2c1=O | 54% | -5% | -27% | 1% | -39%[0.501 µM] | 7%
CN(C)[C@H]1C(=O)C(C(=O)NCN2CCCC2)=C(O)[C@]2(O)C(=O)C3=C(O)c4c(O)cccc4[C@](C)(O)[C@H]3C[C@H]12 | . | ? | . | . | 1.6µM* | .
CCC(=O)NC(C)C(c1cccs1)N1CCOCC1 (stereo not drawn) | 15% | 21% | . | -12% | . | -15%
Cc1c(C(=O)N2CCCC2)oc2c1-c1nn(CC(=O)NCc3ccccc3F)cc1CC2 | 11% | 7% | ? | . | -32%[59 µM] | -17%
O=C(c1cccs1)N1CCN(S(=O)(=O)c2cccs2)CC1 | 15% | 9% | . | 5% | -2% | 1%
NC(=O)[C@@H]1CCOc2c(I)cc([N+](=O)[O-])cc2C(=O)N[C@@H](CO)C(=O)NCC(=O)N1 | 40% | 1% | -8% | -18% | 45µM* | -17%
COc1ccc(C(=O)NC(=S)Nc2ccc(N3CCOCC3)cc2)cc1Cl | ? | 8% | 22µM* | -1% | 25µM* | 25µM*
O=C(Nc1ccc(CN2CCOCC2)cc1)c1ccco1 | 21% | -7% | -14% | 0% | -16% | -4%
Cc1ccc(OCCOCCn2cnc3ccccc3c2=O)c([N+](=O)[O-])c1 | 15% | -18% | 2% | -11% | 5%[59 µM] | -5%
CN(C)c1ccc(C(=O)NC2(N3CCC3=O)CCCC2)cc1 | 30% | 17% | ? | 8% | . | -29%
O=c1ccc(-c2ccc(S(=O)(=O)Nc3cccc([N+](=O)[O-])c3)s2)n[nH]1 | 41% | 8% | -31% | -9% | 71µM* | -11%
CCC1(c2ccc(Cl)cc2)NC(=S)N(c2ccccc2)N1 (stereo not drawn) | 23% | ? | -38% | ? | 13µM* | -30%
Cc1c(C(O)CN2CCN(Cc3ccc4c(c3)OCO4)CC2)c2ccccc2n1C (stereo not drawn) | -38% | -19% | ? | -14% | ? | 56µM*
OCCN(CCCn1c(-c2ccncc2)nc2ccccc21)c1nc(CN2CCCCC2)cs1 | 7% | 2% | -1% | -14% | -22% | -18%
CC(C)NC(=O)c1n[nH]c(=O)c2ccccc12 | 48% | 7% | 4% | -7% | -4% | -13%
Cc1ccc2cccnc2c1N | -4% | -12% | ? | -1% | -3% | 22µM*
COc1ccc(NC(=O)c2cc(C3CCCCN3S(=O)(=O)c3c(C)noc3C)on2)c(C)c1 (stereo not drawn) | . | . | . | -4% | . | .
CC1CN(S(=O)(=O)c2cccc(C(=O)Nc3cc(Cl)ccc3N3CCOCC3)c2)CC(C)O1 (stereo not drawn) | 41% | 11% | 12% | -1% | -12%[59 µM] | -8%
CCN1C(=O)/C(=C\c2cn(CCC#N)nc2-c2ccc(F)cc2)SC1=S | ? | 4% | 35µM* | ? | 35µM* | 22µM*
[S-]c1nnc(-c2ccc(Br)cc2)n1-c1ccccc1.[Zn+2] | 21% | -15% | 79µM* | -7% | -5%[0.501 µM] | 50µM*
CN1CCSc2ccc(C(=O)NCc3ccccc3)cc21 | 20% | -12% | ? | -12% | 40µM* | -20%
COc1cc(OC)c2c(-c3ccccc3)cc(=O)oc2c1C(CCN1CCCC1)c1ccc2c(c1)OCO2 (stereo not drawn) | -9% | -22% | -38% | -21% | -47%[59 µM] | ?
Cn1c(=O)c2c(nc(Sc3ccccc3N)n2C)n(C)c1=O | 20% | 1% | 1% | -23% | 10µM* | -26%
O=C(/C=C/c1cn(-c2ccccc2)nc1-c1cccnc1)c1ccco1 | 5% | 50µM* | ? | -5% | -32% | ?
Cn1c(SCC(=O)N2CC(=O)Nc3ccccc32)nc2ccccc2c1=O | 38% | 5% | 9% | -15% | 22%[12.7 µM] | 6%
CCN(CC)C(=O)c1sc(NC(=O)c2c(OC)cccc2OC)c(C#N)c1C | -1% | 4% | -19% | ? | 18µM* | -4%
